# Giardia FBPA inh: Giardia lamblia aldolase inhibition; 290,000 tested, 0.71% active; A8B2U2; purified Giardia FBPA; Potency, µM (titrated, usually from 59.6 µM), without a hit: at the top dose activity, negative = inhibition, hits mostly inhibitors; AID 2451; further: potency means the concentration at half of the fitted maximal effect; on the % scale 0 is the no-effect control and ±100 the full control effect; nearly all actives have a fitted effect of over 55% in size
#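 Giardia FBPA (40 nM reagent) was preincubated 10 min at RT with compound (up to 57.5 uM final), then substrate plus GAPDH/TPI/NAD/arsenate coupling system with diaphorase/resazurin was added; resorufin fluorescence (525/598 nm) was read after 20 min.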
# CHX counter: affects cycloheximide protein synthesis inhibition readout, counter-screen; cell reporter, cycloheximide protein synthesis inhibition counterscreen; max response, %; 300,000 tested, 12% active; in the data active means max response mostly above about 13%, no sharp cut-off; inactive means mostly below about 14%; further: read at 38.3 µM for the half of the compounds with a filed dose; 0% is about no effect
# LmPK inh: blocks Leishmania mexicana pyruvate kinase activity; Q27686; purified LmPK, Kinase-Glo ATP luminescence, 1 h; Potency, µM (highest dose often 57.5 µM), for inactives: at the highest dose activity change, negative = inhibition, usual class: inhibitors; 290,000 tested, 0.37% active; AID 1721; further: potency means the concentration at half of the fitted maximal effect; on the % scale 0 is the no-effect control and ±100 the full control effect
# Target sequence (Q27686 whole entry, looked up): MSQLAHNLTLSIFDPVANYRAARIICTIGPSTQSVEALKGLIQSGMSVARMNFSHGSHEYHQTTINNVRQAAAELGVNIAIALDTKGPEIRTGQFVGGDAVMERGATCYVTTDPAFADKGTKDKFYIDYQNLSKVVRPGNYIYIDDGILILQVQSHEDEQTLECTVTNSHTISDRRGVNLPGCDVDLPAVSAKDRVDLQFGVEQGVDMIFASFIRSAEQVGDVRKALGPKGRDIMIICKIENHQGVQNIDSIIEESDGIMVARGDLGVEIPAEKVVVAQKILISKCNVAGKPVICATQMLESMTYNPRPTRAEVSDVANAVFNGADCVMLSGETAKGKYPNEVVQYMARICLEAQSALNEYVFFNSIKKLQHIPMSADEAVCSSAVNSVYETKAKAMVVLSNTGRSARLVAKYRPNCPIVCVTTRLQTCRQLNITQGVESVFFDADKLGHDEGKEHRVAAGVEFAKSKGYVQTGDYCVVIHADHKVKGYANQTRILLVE
#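 Pyruvate kinase activity monitored as ATP production (luciferase luminescence). Conditions: 0.1 nM enzyme, 0.5 mM PEP, 0.1 mM ADP, 1 h, RT; normalized against uninhibited and no-enzyme wells.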
# Tb PYK inh: T. brucei pyruvate kinase inhibition; Q57TT1; TbPYK enzyme, Kinase-Glo Plus ATP luminescence, 45 min; Potency, µM (titrated, usually from 76.8 µM), inactives show at the highest dose activity, negative = inhibition, usual class: inhibitors; 410,000 tested, 0.12% active; AID 624173; further: potency means the concentration at half of the fitted maximal effect; on the % scale 0 is the no-effect control and ±100 the full control effect; nearly all actives have a fitted effect of over 50% in size
#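 TbPYK + substrate in 50 mM TEA pH 7.2, 100 mM KCl, 10 mM MgCl2, 0.05% BSA, 0.01% Tween-20; cpd pinned; ADP 130 uM final; 45 min RT; Kinase-Glo Plus 10 min; luminescence endpoint.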
# Sm TGR block: inhibitors of Schistosoma mansoni thioredoxin glutathione reductase; purified TGR, DTNB reduction, TNB absorbance 405 nm; Potency, µM (highest dose often 114 µM), inactives show at the highest dose activity change, negative = inhibition, actives largely listed as inhibitors; 360,000 tested, 3% active; further: potency means the concentration at half of the fitted maximal effect; on the % scale 0 is the no-effect control and ±100 the full control effect; nearly all actives have a fitted effect of over 60% in size
#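 Kinetic colorimetric format: TGR-catalysed, NADPH-driven DTNB reduction monitored via TNB absorbance. Enzyme dispensed at 20 nM; compound exposure 15 min at room temperature before reaction start.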
# Shiga inhibitor: inhibitors of Shiga toxin in Vero cells; 290,000 tested, 9.2% active; Vero cells, Shiga toxin protein synthesis inhibition reporter; inhibition, % at 38.7 µM; in the data active means inhibition mostly above about 28%, no sharp cut-off; inactive means mostly below about 43%; further: 0% is about no effect
# * marks the source's active call; other numbers are inactive results; ? = inconclusive; . = no result given; [ ] = another dose, or the depositor's remark. The sample as a whole holds a higher share of hits than the screen did. Unless noted, the call rests on the fitted dose curve; in most records, active means well fitted curve in the direction sought with a large enough effect; inconclusive means small, poorly fitted or top-dose-only effect, or another doubt; inactive means no such curve, though single readings can be large; an effect the other way counts as inactive or inconclusive.
SMILES,Giardia FBPA inh,CHX counter,LmPK inh,Tb PYK inh,Sm TGR block,Shiga inhibitor
C/C=C\C=C\C(=O)N1CC2(CC(c3cccc(NC(=O)CC(c4ccccc4)c4ccccc4)c3)=NO2)C[C@H]1C(N)=O (some centres not stated),-10%,-2,3%,-16%,7.1µM*,-5
Cn1c(Cl)c(C(=O)Nc2ccccc2)c2ccccc21,-3%,23*,-1%,-5%,1%,41*
Cc1nnc(SCC(=O)NCc2ccccc2Cl)[nH]c1=O,12%,-4,11%[11.5 µM],-3%,-6%,-20
O=[N+]([O-])c1cc(S(=O)(=O)C(F)(F)F)ccc1Sc1nc2ccccc2s1,-13%,-1,0%,-13%,14µM*,-3
CC(Oc1ccccc1)C(=O)Nc1c(C(=O)Nc2cccc(F)c2)oc2ccccc12 (configuration not stated),.,.,.,-3%,2%,.
O=C1/C(=C/c2ccc(N3CCOCC3)o2)SC(=Nc2ccccc2)N1CCc1c[nH]c2ccccc12,-14%,-6,0%,-20%,8.9µM*,-34
COc1ccc(OC)c(NC(=O)CSc2nncc(=O)n2N)c1,?,0,-3%,-4%,19%,-7
CCn1cc(Br)c(C(=O)Nc2ccc(Cl)cc2Cl)n1,4%,25*,0%,-4%,1%,55
CCOC(=O)C1(Cc2ccccc2)CCCN(C(=O)C=C(C)C)C1 (configuration not stated),0%,24*,1%,2%,0%,86*
CCOC(=O)c1nc2sc3c(c2c(=O)[nH]1)CCC(C)C3 (configuration not stated),3%,5,2%,5%,-4%,-9
Cc1c(O)nc2sc3ccccc3n2c1=O,-3%,-2,-2%,.,0%,6
Cc1sc(N/N=C/c2ccco2)nc1-c1ccccc1,-11%,27*,3%,-1%,-1%,91*
C/C=C(\C)C(=O)N1CC2(CC(c3cccc(NC(=O)CC(c4ccccc4)c4ccccc4)c3)=NO2)C[C@H]1C(N)=O (some centres not stated),-22%,-1,5%,.,0%,3
Cc1ccc2c(c1)C(=O)OC(C(=O)Nc1ccccc1C(=O)O)C2 (configuration not stated),.,.,.,-3%,-20%,.
CC(C)NS(=O)(=O)c1ccc(NC(=O)Cc2ccsc2)cc1,6%,16,-8%,-1%,0%,29
CCN1C/C(=C/c2sccc2C)c2nc3ccccc3c(C(=O)O)c2C1,5%,11,0%,-8%,?,-11
COc1ccc(CNc2nc3ccccc3n2C)c(O)c1,0%,39*,-13%,-12%,1%,69*
O=C(Cc1cccc2ccccc12)Nc1c(F)cccc1F,10%,18*,-3%,2%,1%,58*
O=S(=O)(c1ccc(Cl)cc1)c1nc(-c2ccco2)oc1SCc1ccc(F)cc1,.,.,.,0%,?,.
Cc1nc(N2CCC3(CC2)OCCO3)c2nnn(Cc3ccccc3F)c2n1,-4%,43*,8%,6%,0%,57*
OC(c1cccc(Cl)c1)c1nc(-c2ccc3c(c2)OCO3)cs1 (configuration not stated),.,.,.,7%,.,.
O=C(O)c1cccc(-n2cccc2/C=C2/NC(=O)N(c3cccc(Cl)c3)C2=O)c1,0%,2,10%,-9%,-21%,18
Cc1ccc(C(=O)Nc2ncc3c(n2)CC(c2ccco2)CC3=O)cc1 (configuration not stated),-10%,26*,-2%,-11%,?,130
O=C(COC(=O)CCC1CCCC1)Nc1ccc(F)cc1Cl,.,.,.,3%,4%,.
CCN1CCN(C(=S)c2ccc(Cl)cc2)CC1,4µM*,6,-1%,?,-14%,-3
SMILES,Giardia FBPA inh,CHX counter,LmPK inh,Tb PYK inh,Sm TGR block,Shiga inhibitor
Cc1cccn2c(=O)c(C=O)c(Cl)nc12,-29%,9,5%,-2%,6.3µM*,-4
CCCC(C)CO (configuration not stated),.,.,.,-1%,-1%,.
NC(=O)c1c(/N=C/c2cccs2)sc2c1CCCC2,-12%,10*,6%,-26%,-13%,21
COc1ccc([C@@H]2CC(=O)[C@@H]3CN(S(=O)(=O)c4ccc(C)cc4)[C@H](c4ccccc4)C[C@@H]3N2S(=O)(=O)c2ccccc2)cc1,.,.,.,3%,.,.
CCCn1cnc2cc(NC(=O)c3ccco3)ccc21,-4%,63*,-1%,-5%,-21%,80*
Cc1nc(-c2nnc(-c3ccccc3)o2)c(C(F)(F)F)o1,-2%,28*,1%,-1%,0%,49*

# Compound activity: PubChem, National Center for Advancing Translational Sciences (NCATS)
